Assay results reported in PubChem BioAssay.
Active and inactive are the calls of the source.

Tests used:
[1] = test system: PRMT1 (protein arginine N-methyltransferase 1); assay: small molecules binding arginine methyltransferase PRMT1 – biochemical, small-molecule microarray, 635 nm fluorescence, primary screen (AID 1088); conditions: higher = more signal;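 further: binding of Prmt1 protein to compounds spotted on small-molecule microarray slides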
[2] = growth effects on S. cerevisiae YJM789 – YJM789 clinical isolate, OD600, 24 h, basal, primary screen (AID 1089); conditions: higher = more signal, called active from +8 up or from −8 down;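 further: growth of clinical yeast isolate S. cerevisiae YJM 789 seeded 1000 cells per well; test concentration not given here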
[3] = S. pombe growth modifiers, basal conditions – strain 972, OD600, 24 h, no modulator, primary screen (AID 1090);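 further: basal condition with compound alone and no growth modifier present; test concentration not given here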; conditions: S. pombe 972 growth, higher = more signal, called active from +8 up or from −8 down
[4] = budding yeast growth modifiers under rapamycin – strain BY4716, OD600, 96 h, primary screen (AID 1091); further: test concentration not given here; conditions: S. cerevisiae BY4716 + rapamycin, higher = more signal, called active from +8 up or from −8 down
[5] = target: Torsin-1A-interacting protein 2 (Homo sapiens) (UniProt Q8NFQ8); assay: small molecules binding lysate-expressed LULL1 – cell lysate, human LULL1 lysate, 635/667 nm fluorescence, primary screen (AID 1092); conditions: small-molecule microarray, hLULL1 lysate binding, 635 nm fluorescence; higher = more signal;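 further: probe is lysate of COS7 cells overexpressing human LULL1; score merges per-feature 667 nm fluorescence with signal-to-noise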
Chain of Torsin-1A-interacting protein 2 (Homo sapiens) (Q8NFQ8 whole entry, looked up): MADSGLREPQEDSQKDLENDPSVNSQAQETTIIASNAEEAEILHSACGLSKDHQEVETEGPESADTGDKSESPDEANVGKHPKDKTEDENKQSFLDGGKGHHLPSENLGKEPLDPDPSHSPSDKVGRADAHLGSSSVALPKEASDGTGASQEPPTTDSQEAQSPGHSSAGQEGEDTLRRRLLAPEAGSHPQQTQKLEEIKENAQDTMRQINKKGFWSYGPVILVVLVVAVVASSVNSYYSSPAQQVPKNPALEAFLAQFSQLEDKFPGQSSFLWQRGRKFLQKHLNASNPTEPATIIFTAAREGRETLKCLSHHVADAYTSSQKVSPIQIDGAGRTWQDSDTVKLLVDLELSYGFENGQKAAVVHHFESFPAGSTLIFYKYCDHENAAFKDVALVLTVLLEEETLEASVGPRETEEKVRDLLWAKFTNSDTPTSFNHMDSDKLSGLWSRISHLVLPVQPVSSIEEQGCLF

[6] = optical density change of DRC41 E. coli – strain DRC41, OD650, 24 h, E. coli filamentation project, primary screen (AID 1093);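 further: MC1000 strain lacking acrAB efflux and sulA so SOS filamentation is blocked; test concentration not given here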; conditions: E. coli DRC41 growth, higher = more signal, called active from +8 up or from −8 down
[7] = probe aLefty2 binding to arrayed compounds – biochemical, biotinylated probe, 635/667 nm fluorescence, primary screen (AID 1094); conditions: small-molecule microarray, higher = more signal;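 further: score merges spot fluorescence near 667 nm with spot signal-to-noise ratio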
[8] = test system: Noggin (protein binding on small-molecule microarray); assay: small molecules binding Noggin protein – biochemical, 635/667 nm fluorescence, primary screen (AID 1095); conditions: 635 nm fluorescence, higher = more signal;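 further: score merges 667 nm feature fluorescence with signal to noise over triplicate slides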
[9] = target: Neurogenic locus notch homolog protein 3 (Homo sapiens) (UniProt Q9UM47); assay: small molecules binding NOTCH3 protein – biochemical, 635/667 nm fluorescence, primary screen (AID 1096); conditions: small-molecule microarray, 635 nm fluorescence, higher = more signal
Chain of Neurogenic locus notch homolog protein 3 (Homo sapiens) (Q9UM47 whole entry, looked up): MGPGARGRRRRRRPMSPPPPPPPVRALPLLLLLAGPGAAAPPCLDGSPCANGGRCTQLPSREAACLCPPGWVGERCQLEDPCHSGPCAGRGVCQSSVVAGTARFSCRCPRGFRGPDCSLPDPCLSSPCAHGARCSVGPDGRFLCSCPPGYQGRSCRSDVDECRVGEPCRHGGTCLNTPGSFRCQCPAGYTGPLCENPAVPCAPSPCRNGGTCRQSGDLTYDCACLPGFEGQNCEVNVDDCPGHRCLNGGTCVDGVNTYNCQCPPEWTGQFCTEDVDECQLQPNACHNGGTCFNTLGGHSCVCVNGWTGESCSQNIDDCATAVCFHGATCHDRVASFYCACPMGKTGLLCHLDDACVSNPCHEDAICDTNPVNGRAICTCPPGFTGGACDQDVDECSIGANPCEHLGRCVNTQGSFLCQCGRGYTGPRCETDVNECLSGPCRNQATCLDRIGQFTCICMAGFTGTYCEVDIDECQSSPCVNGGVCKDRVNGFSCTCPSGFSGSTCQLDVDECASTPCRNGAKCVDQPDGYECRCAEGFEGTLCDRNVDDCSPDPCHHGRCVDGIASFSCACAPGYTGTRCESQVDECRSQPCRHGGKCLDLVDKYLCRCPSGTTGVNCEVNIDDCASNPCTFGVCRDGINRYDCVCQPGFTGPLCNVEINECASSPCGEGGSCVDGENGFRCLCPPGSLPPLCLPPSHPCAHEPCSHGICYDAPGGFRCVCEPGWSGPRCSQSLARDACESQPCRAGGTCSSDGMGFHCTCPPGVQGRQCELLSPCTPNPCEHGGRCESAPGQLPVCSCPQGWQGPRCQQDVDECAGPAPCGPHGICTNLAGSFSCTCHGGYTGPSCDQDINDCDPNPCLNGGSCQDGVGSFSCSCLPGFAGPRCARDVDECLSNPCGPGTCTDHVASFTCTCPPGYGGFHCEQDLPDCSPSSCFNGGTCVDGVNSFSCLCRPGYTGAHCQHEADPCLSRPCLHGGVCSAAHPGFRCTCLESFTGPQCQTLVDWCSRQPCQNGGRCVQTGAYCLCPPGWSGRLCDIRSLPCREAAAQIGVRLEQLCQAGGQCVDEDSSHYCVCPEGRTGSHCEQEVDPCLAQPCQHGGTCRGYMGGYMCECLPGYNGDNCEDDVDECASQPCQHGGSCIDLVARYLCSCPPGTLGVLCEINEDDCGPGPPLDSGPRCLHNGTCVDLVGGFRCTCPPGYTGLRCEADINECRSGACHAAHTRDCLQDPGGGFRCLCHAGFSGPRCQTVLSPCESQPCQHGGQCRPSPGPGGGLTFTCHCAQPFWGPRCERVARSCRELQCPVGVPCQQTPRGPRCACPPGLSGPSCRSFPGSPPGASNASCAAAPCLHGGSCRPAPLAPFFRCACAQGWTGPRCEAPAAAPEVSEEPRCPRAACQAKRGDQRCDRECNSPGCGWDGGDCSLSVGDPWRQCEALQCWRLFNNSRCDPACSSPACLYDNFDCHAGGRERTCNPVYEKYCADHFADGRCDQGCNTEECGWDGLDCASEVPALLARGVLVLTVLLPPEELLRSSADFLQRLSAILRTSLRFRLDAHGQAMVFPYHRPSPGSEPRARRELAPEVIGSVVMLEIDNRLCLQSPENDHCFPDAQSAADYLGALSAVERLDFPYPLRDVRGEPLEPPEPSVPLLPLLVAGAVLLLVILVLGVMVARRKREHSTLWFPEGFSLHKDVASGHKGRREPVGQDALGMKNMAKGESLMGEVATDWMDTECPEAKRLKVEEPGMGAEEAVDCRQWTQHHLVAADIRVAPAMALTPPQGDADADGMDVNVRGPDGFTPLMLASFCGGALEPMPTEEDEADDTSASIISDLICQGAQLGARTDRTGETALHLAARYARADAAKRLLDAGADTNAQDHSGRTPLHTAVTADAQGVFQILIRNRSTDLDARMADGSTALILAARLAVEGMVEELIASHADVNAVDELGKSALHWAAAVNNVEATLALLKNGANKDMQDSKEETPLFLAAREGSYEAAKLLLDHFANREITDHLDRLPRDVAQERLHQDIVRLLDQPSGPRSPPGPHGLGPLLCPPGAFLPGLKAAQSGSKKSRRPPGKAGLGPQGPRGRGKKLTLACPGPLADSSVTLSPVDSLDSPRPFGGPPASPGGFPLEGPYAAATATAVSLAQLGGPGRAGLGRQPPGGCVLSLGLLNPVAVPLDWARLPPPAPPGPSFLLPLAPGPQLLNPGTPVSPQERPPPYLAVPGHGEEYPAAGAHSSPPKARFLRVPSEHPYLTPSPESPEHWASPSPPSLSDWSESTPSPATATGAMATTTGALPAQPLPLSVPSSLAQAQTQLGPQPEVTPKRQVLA

[10] = probe aEGFR binding to arrayed compounds – biochemical, biotinylated probe, 635/667 nm fluorescence, primary screen (AID 1097); conditions: small-molecule microarray, higher = more signal;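 further: probe is a biotinylated anti-EGFR antibody binding compounds printed on slides; score combines fluorescence near 667 nm and signal to noise of each spot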
[11] = test system: Plasmodium falciparum Sir2 (PF13_0152, Sir2A); assay: Plasmodium falciparum Sir2A binding compounds – biochemical, small-molecule microarray, 635 nm fluorescence, primary screen (AID 1098); conditions: fluorescence 635 nm, higher = more signal;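 further: score merges spot fluorescence intensity with its signal-to-noise ratio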
[12] = probe aDKK1 binding to arrayed compounds – biochemical, biotinylated probe, 635/667 nm fluorescence, primary screen (AID 1099); conditions: small-molecule microarray, higher = more signal;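 further: score merges 667nm spot fluorescence with signal to noise across triplicate slides; reference of the scale not given here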
[13] = probe aCHRDL2 binding to arrayed compounds – biochemical, biotinylated probe, 635/667 nm fluorescence, primary screen (AID 1100); conditions: small-molecule microarray, higher = more signal
[14] = change in splice reporter luminescence, either direction, cell-based, HEK293, spliceosome inhibition project, primary screen (AID 1101); conditions: HEK293 splicing luciferase reporter, 24 h, higher = more signal, called active from +8 up or from −8 down;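 further: HEK293 cells carrying a splicing-competent luciferase reporter gene; test concentration not given here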
[15] = target: Fibroblast growth factor 10 (Homo sapiens) (UniProt O15520); assay: compounds binding fibroblast growth factor 10 – biochemical, small-molecule microarray, 635 nm fluorescence, primary screen (AID 1102); conditions: FGF10 binding, fluorescence 635 nm, higher = more signal
Chain of Fibroblast growth factor 10 (Homo sapiens) (O15520 whole entry, looked up): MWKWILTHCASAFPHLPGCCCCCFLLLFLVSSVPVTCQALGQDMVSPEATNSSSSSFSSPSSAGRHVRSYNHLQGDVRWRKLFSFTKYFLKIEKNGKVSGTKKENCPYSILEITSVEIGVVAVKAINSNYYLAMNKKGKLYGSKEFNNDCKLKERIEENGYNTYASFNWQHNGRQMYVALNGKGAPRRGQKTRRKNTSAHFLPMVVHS

[16] = test system: glycogen synthase kinase-3 (GSK3A per assay name; protocol says GSK3B); assay: compounds binding glycogen synthase kinase-3 – biochemical, small-molecule microarray, 635 nm fluorescence, GSK3A, primary screen (AID 1103); conditions: fluorescence 635 nm, higher = more signal; further: the record names both GSK3A and GSK3B
[17] = target: Epidermal growth factor receptor (Homo sapiens) (UniProt P00533); assay: compounds binding epidermal growth factor receptor – biochemical, small-molecule microarray, 635 nm fluorescence, primary screen (AID 1104); conditions: EGFR binding, higher = more signal;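 further: score merges 667 nm emission intensity with spot signal to noise over triplicate slides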
Chain of Epidermal growth factor receptor (Homo sapiens) (P00533 whole entry, looked up): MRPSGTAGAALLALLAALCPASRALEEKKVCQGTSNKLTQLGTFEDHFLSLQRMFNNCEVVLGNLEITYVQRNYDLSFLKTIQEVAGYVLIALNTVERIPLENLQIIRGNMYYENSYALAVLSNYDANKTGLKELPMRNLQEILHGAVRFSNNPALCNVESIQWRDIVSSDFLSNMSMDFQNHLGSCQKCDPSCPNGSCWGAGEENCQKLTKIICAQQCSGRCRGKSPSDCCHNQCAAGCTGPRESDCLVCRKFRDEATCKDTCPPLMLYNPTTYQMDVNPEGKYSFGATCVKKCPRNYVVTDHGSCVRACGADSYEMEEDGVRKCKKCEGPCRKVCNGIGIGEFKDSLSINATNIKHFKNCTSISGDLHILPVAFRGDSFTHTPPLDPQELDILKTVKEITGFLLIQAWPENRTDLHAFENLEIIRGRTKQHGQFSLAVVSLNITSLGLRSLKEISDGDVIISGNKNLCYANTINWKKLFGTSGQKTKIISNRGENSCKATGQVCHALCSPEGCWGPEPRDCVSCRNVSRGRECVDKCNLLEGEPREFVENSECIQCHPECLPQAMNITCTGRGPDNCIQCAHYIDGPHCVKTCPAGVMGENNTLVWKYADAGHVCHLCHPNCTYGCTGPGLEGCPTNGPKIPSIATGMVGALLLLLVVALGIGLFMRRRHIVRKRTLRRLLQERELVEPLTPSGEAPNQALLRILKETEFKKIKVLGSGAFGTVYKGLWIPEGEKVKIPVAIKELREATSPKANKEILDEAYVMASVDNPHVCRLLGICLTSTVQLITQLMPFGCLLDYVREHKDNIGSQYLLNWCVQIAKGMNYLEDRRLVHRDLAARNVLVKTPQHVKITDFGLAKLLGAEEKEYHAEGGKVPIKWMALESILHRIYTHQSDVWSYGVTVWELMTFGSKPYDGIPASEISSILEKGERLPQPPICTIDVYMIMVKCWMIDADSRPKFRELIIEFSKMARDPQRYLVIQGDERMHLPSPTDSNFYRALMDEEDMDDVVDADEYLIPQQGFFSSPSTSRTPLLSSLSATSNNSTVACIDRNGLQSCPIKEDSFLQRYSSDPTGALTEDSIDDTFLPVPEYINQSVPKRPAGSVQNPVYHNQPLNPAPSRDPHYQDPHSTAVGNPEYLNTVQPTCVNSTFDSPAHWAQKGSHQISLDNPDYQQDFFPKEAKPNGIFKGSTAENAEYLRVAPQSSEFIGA

[18] = target: Follistatin-related protein 3 (Homo sapiens) (UniProt O95633); assay: compounds binding follistatin-related protein 3 – biochemical, small-molecule microarray, 635 nm fluorescence, primary screen (AID 1105); conditions: FSTL3 binding, higher = more signal;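 further: score merges emission near 667 nm and signal to noise per printed spot across three slides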
Chain of Follistatin-related protein 3 (Homo sapiens) (O95633 whole entry, looked up): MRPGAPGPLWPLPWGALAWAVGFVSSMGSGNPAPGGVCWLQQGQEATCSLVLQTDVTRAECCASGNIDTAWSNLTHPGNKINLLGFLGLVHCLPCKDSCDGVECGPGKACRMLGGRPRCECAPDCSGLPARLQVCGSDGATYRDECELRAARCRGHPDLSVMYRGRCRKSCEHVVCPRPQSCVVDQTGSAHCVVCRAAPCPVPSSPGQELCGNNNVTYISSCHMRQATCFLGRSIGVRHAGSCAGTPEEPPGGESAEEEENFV

[19] = target: Dickkopf-related protein 1 (Homo sapiens) (UniProt O94907); assay: small molecules binding DKK1 protein – biochemical, small-molecule microarray, 635 nm fluorescence scan, primary screen (AID 1106); conditions: higher = more signal;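 further: score merges emission near 667 nm with signal to noise over three replicate slides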
Chain of Dickkopf-related protein 1 (Homo sapiens) (O94907 whole entry, looked up): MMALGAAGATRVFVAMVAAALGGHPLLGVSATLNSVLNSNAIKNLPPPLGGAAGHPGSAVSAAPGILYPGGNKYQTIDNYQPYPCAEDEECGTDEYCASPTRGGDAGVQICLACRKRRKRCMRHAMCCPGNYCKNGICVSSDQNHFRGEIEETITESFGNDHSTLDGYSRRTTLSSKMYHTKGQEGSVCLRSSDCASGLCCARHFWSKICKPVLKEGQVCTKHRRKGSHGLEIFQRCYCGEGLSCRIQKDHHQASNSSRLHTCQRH

[20] = test system: Inhibin beta A chain (activin A); assay: small molecules binding activin A – biochemical, small-molecule microarray, 635 nm fluorescence scan, primary screen (AID 1107); conditions: INHBA, higher = more signal;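 further: mouse activin A protein probed at 4.33 µg/mL on printed slides; score merges bound-protein fluorescence near 667 nm with spot signal-to-noise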

Structure (SMILES)	composite z-score [1]	z-score [2]	z-score [3]	z-score [4]	composite z-score [5]	z-score [6]	composite z-score [7]	composite z-score [8]	composite z-score [9]	composite z-score [10]	composite z-score [11]	composite z-score [12]	composite z-score [13]	z-score [14]	composite z-score [15]	composite z-score [16]	composite z-score [17]	composite z-score [18]	composite z-score [19]	composite z-score [20]
C[N+](C)(C)CCCCCCNC(=O)[C@@H]1C[C@@H]2C(=O)N3CCC[C@H]3C(=O)N2[C@@H]1c1ccc(O)cc1	1.43	-0.913 (inactive)	0.214 (inactive)	-0.696 (inactive)	2.9	0.2 (inactive)	-0.0216	1.4	1.03	0.0401	1.1	-0.0891	0.614	-0.546 (inactive)	1.37	1.2	1.23	1.46	1.25	0.578
CC[C@@H]1C=C(C(=O)O)[C@H](c2ccccc2)N1S(=O)(=O)c1ccc(C)cc1	0.598	-1.14 (inactive)	0.231 (inactive)	-0.12 (inactive)	2.87	-0.749 (inactive)	0.262	0.103	0.981	0.0638	1.69	0.748	0.853	0.0795 (inactive)	0.825	0.52	-0.482	0.0194	-0.294	0.941
COC(=O)[C@@]1(Cc2ccc(OC)cc2)[C@H]2c3cc(C(=O)N4CCCC4)n(CCO)c3C[C@H]2CN1C(=O)c1ccccc1	0.738	0.663 (inactive)	0.544 (inactive)	-0.289 (inactive)	4.02	-1.41 (inactive)	0.159	-0.0367	0.552	0.212	0.333	0.798	0.888	-1.14 (inactive)	0.717	0.483	0.0327	0.155	-0.418	0.45
COc1cccc(C)c1NC(=O)O[C@H]1[C@H](OC(=O)Nc2ccc3c(c2)OCO3)[C@@H](OC(=O)Nc2ccc3c(c2)OCO3)[C@@H](OC)O[C@@H]1CO	1.54	1.94 (inactive)	2.2 (inactive)	8.01 (active)	3.58	1.23 (inactive)	0.218	1.4	1.04	-0.0031	0.264	0.18	0.232	-0.23 (inactive)	1.46	1.35	0.603	1.44	0.708	0.724
C#CCN([C@@H](Cc1ccccc1)C(=O)OC)[C@@H](/C=C/C1CC1)[C@H](O)Cc1ccccc1	-0.59	-0.464 (inactive)	-1.22 (inactive)	-0.0898 (inactive)	0.209	-0.807 (inactive)	-0.0051	0.0503	-0.525	-0.307	-0.437	-0.575	0.37	0.414 (inactive)	-0.496	-0.489	-0.473	-0.494	-0.185	1.49
COc1cc(C(O)C2C=CC3C(=O)N(C)C(=O)C3N2Nc2ccccc2)cc(OC)c1OC (stereo not given)	1.33	0.0446 (inactive)	-0.549 (inactive)	-0.299 (inactive)	3.62	0.238 (inactive)	0.581	-0.339	1.11	0.197	1.66	1.22	0.655	-0.0318 (inactive)	0.581	1.25	-0.206	0.595	-0.543	0.916
CCOC(=O)C1=C[C@@H](C(C)C)N(S(=O)(=O)c2ccc(C)cc2)[C@H]1c1ccc(C(F)(F)F)cc1	1.35	1.43 (inactive)	1.5 (inactive)	2.08 (inactive)	3.17	-0.961 (inactive)	0.127	0.745	1.05	-0.0122	0.794	0.374	0.703	0.317 (inactive)	0.896	0.898	0.593	1.39	0.441	0.372
CCCC=C(CCC)[C@@H](NC(=O)C(C)(C)C)c1ccc(C(=O)OC)cc1	0.0225	0.647 (inactive)	1.51 (inactive)	1.68 (inactive)	3.12	-0.447 (inactive)	0.498	-0.383	0.803	-0.0023	-0.0973	1.13	1.06	-0.58 (inactive)	-0.129	-0.107	-0.0375	0.11	-0.58	0.757
C=CC[C@]1(C(=O)N2CCOCC2)COC(c2ccc(OCCCO)cc2)=N1	1.55	-0.544 (inactive)	-0.243 (inactive)	-1.28 (inactive)	4.02	0.0927 (inactive)	0.0386	0.78	1.09	-0.0828	1.76	-0.016	0.431	-0.612 (inactive)	0.66	0.438	-0.238	0.264	0.188	0.976
Cc1ccc(S[C@]2(C(=O)NCC(F)(F)F)CC(=O)N(Cc3cc(C(F)(F)F)cc(C(F)(F)F)c3)[C@@H]2c2ccc(CO)cc2)cc1	1.31	0.0966 (inactive)	-0.322 (inactive)	-1.53 (inactive)	1.79	-0.002 (inactive)	-0.152	-0.556	-0.133	-0.181	1.13	-0.193	0.532	0.507 (inactive)	-0.463	-0.864	-0.814	-0.861	-0.928	-0.45
CCOC(=O)C1=CC[C@@H](c2ccccc2)N(S(=O)(=O)c2ccc(C)cc2)[C@H]1c1ccccc1	0.0074	0.181 (inactive)	1.88 (inactive)	3.8 (inactive)	1.74	-0.794 (inactive)	0.02	0.156	0.505	0.0515	0.264	0.769	0.54	-0.387 (inactive)	0.356	0.738	-0.404	0.397	-0.187	0.903
COCC(=C=CC[C@H](O)c1ccccc1OCCO)C[C@H](O)c1ccccn1	1.14	0.636 (inactive)	-0.422 (inactive)	-0.505 (inactive)	3.35	0.723 (inactive)	-0.138	0.808	-0.0439	0.122	0.34	-0.201	-0.0336	0.0209 (inactive)	0.207	-0.115	-0.299	-0.114	-0.0344	0.41
Cc1ccc(N2C(=O)c3ccccc3[C@@H](C(=O)NCCCN(C)C)[C@@H]2c2ccc(CO)cc2)nc1	0.0027	-0.292 (inactive)	-0.636 (inactive)	-0.81 (inactive)	-0.732	0.213 (inactive)	0.186	-0.572	-0.916	0.576	0.451	1.51	0.824	-0.556 (inactive)	-0.514	-0.298	0.239	0.102	-0.06	-0.153
COC(=O)C1=CC(CCCO)=CC(c2ccc(CN3CCCC3)cc2)N(Cc2cccc(OC(F)(F)F)c2)C=C1C(=O)OC (stereo not given)	1.44	-1.22 (inactive)	-9.89 (active)	-1.11 (inactive)	3.31	-2.59 (inactive)	0.373	-0.116	0.888	-0.0418	1.26	0.752	0.82	-0.656 (inactive)	0.641	0.68	0.121	0.637	-0.271	0.976
CCCC=C(CCC)[C@@H](NS(=O)(=O)c1ccc(C(F)(F)F)cc1)c1ccccc1	0.907	1.22 (inactive)	1.46 (inactive)	3.03 (inactive)	1.41	-1.74 (inactive)	0.0749	-0.0917	0.275	-0.0415	0.156	-0.001	0.614	-0.172 (inactive)	0.0772	0.571	-0.585	-0.143	-0.61	0.388
CCC1=C2CN(Cc3ccccc3)[C@@H](C(=O)Cc3ccccc3)C2C=CCC1 (stereo not given in full)	-0.279	-0.273 (inactive)	-2.18 (inactive)	-0.728 (inactive)	2.47	0.673 (inactive)	-0.164	0.751	0.841	-0.177	1.46	-0.0616	-0.141	-1.04 (inactive)	0.57	-0.439	-0.42	0.532	0.118	0.749
CCCCNC(=O)c1ccc(C#CC(C)(C)C)c(OC(C)=O)c1	1.45	0.0582 (inactive)	-5.49 (inactive)	-1 (inactive)	0.503	1.05 (inactive)	-0.159	0.0904	1.1	-0.127	0.311	-0.369	-0.675	-1.11 (inactive)	1.11	1.04	0.841	1.44	0.689	1.12
O=C1N(CCS(=O)(=O)c2ccccc2)c2ccccc2[C@H]2OC(c3ccc(OCCCO)cc3)=N[C@@]12Cc1ccccc1	1.55	0.28 (inactive)	-0.0472 (inactive)	5.03 (inactive)	2.36	0.611 (inactive)	0.507	1.56	1.1	0.263	1.29	1.1	1.08	-1.49 (inactive)	0.896	1.05	1.03	1.1	1.04	1.04
CC(C)[Si](C#CCCCC#N)(O[C@H](c1ccccc1)c1cn(Cc2ccccc2)nn1)C(C)C	1.36	-1.45 (inactive)	-2.74 (inactive)	-2.8 (inactive)	0.573	1.84 (inactive)	-0.119	0.509	1.09	-0.0681	0.562	-0.17	-0.65	-1.08 (inactive)	1.01	1.15	0.494	1.21	0.869	0.105
